# In the supplement of paper PMC3545927:
# The list shows a part of the results. The hit rate among all sequences tested is not known here.
# Molecular target: furin, P09958
# Assay: furin cleavage Z-score vs untreated control; higher = more cleavage, active = 3.5 or more, inactive = 1 or less, 8 variable residues between constant flanks
# Description: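 Multiplexed peptide-cDNA fusion cleavage assay. 8-mer variable peptides flanked by constant Cys-Ala (N-term) and Ala-Gly-Asn-Ala-Ser-Ala-Ser-Ala (C-term) and conjugated to a cDNA oligonucleotide were bead-immobilised via the N-terminus. They were treated with purified furin at a 1:10 enzyme:substrate ratio in 50 mM HEPES pH 7.5, 1 mM CaCl2, 100 mM NaCl for 7.5, 15 or 30 min. Released cDNA was counted by next-generation sequencing, and log counts versus no-furin controls were lowess-adjusted and converted to robust Z-scores.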
# Sequence of furin, P09958 (P09958 whole entry): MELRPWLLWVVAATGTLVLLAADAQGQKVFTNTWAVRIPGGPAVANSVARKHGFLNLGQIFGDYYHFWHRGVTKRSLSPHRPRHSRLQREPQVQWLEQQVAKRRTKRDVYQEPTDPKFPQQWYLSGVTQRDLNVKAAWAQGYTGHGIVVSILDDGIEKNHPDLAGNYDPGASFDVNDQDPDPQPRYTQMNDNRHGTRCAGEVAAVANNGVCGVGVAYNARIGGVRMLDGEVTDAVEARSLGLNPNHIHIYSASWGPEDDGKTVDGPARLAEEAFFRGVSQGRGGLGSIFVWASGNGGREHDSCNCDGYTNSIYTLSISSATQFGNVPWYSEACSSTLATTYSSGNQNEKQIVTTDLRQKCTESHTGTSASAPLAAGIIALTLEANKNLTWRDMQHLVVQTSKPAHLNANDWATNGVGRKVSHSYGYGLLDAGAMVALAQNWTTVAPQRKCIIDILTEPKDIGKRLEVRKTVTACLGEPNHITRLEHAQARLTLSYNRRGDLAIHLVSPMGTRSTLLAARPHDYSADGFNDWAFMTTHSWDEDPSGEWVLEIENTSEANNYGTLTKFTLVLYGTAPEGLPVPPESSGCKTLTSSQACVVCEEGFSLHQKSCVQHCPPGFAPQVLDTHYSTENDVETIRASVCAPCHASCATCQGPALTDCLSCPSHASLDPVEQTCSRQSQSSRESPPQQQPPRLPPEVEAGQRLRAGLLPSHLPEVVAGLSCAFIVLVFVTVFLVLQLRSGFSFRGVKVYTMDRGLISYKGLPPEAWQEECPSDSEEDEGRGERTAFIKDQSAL
Sequence,furin cleavage Z-score (7.5 min),furin cleavage Z-score (15 min),furin cleavage Z-score (30 min)
CAMEECSIHLAGNASASA [HC1724],0.188 (inactive),1.13,0.153 (inactive)
CAASSRNIRSAGNASASA [FS-924],5.59 (active),8.19 (active),6.71 (active)
CARTRRNIDAAGNASASA [FS-3111],6.35 (active),7.27 (active),4.76 (active)
CAVRSRSIRSAGNASASA [FS-1663],11.3 (active),11.8 (active),8.54 (active)
CARTRRCVCVAGNASASA [FS-3213],-0.371 (inactive),-0.858 (inactive),-0.127 (inactive)
CARTRRTSKPAGNASASA [FS-1937],0.687 (inactive),3.02,2.44
CARTRRSINSAGNASASA [FS-2316],7.8 (active),8.93 (active),7.57 (active)
CAVTNDCPNSAGNASASA [HC262],-1.55 (inactive),-2.42 (inactive),-2.48 (inactive)
CAEVVTSTLVAGNASASA [HC2225],-0.125 (inactive),0.377 (inactive),-0.731 (inactive)
CAEKVVCCSMAGNASASA [HC2134],-0.767 (inactive),0.357 (inactive),-1.09 (inactive)
CALDRRSQRSAGNASASA [FS-910],2.25,3.02,4.23 (active)
CALSRRSIRSAGNASASA [FS-461],10.4 (active),11.5 (active),9.32 (active)
CALSAFSLHSAGNASASA [HC1605],0.383 (inactive),0.938 (inactive),1.75
CAMSIRSDRSAGNASASA [FS-1646],1.46,0.662 (inactive),1.58
CALSRRSISKAGNASASA [FS-2871],0.267 (inactive),1.81,-1.35 (inactive)
CAVHFRSIRSAGNASASA [FS-308],8.08 (active),8.31 (active),5.71 (active)
CAMEECSDHLAGNASASA [HC1731],-0.133 (inactive),-1.7 (inactive),1.31
CAKCLIRLKPAGNASASA [HC965],-0.996 (inactive),0.139 (inactive),0.507 (inactive)
CATSGITGDNAGNASASA [HC1339],0.521 (inactive),-1.94 (inactive),-2.62 (inactive)
CASSPRCKRTAGNASASA [FS-724],6.48 (active),5.33 (active),4.2 (active)
CAPTGSGKSTAGNASASA [HC776],-0.612 (inactive),-0.784 (inactive),0.917 (inactive)
CAPSPVVVGTAGNASASA [HC416],0.116 (inactive),0.136 (inactive),-0.669 (inactive)

Sequence,furin cleavage Z-score (7.5 min),furin cleavage Z-score (15 min),furin cleavage Z-score (30 min)
CAPTRRTKRTAGNASASA [FS-76],10.6 (active),10.9 (active),7.13 (active)
CAPSERTRRTAGNASASA [FS-1553],6.49 (active),7.9 (active),7.83 (active)
CASSFRFPRTAGNASASA [FS-196],0.00727 (inactive),0.495 (inactive),1.37
CATLEVVTSTAGNASASA [HC2278],2.04,-0.134 (inactive),-0.107 (inactive)
CATSPRTKRTAGNASASA [FS-1576],10.8 (active),10.5 (active),8.67 (active)
CAVVPCHRPSAGNASASA [HC2310],0.864 (inactive),0.937 (inactive),1.82
CADSLNTGWLAGNASASA [HC376],-0.896 (inactive),0.0514 (inactive),-1.36 (inactive)
CAAGLFYHHKAGNASASA [HC380],-0.0785 (inactive),-0.406 (inactive),0.464 (inactive)
CATTPCSESWAGNASASA [HC1892],-1.68 (inactive),-0.885 (inactive),0.194 (inactive)
CAKKKCDELAAGNASASA [HC859],0.206 (inactive),-0.587 (inactive),-1.61 (inactive)
CADAELIEANAGNASASA [HC1272],1.56,1.04,0.698 (inactive)
CADVSRARRVAGNASASA [FS-1519],0.954 (inactive),1.02,1.74
CAGLDRLRRVAGNASASA [FS-1126],0.977 (inactive),1.09,1.81
CAYLRRRRRVAGNASASA [FS-391],9.87 (active),10.2 (active),8.18 (active)
CAPVRRWRRVAGNASASA [FS-1247],9.64 (active),9.32 (active),6.63 (active)
CAPVRRRGDSAGNASASA [HC731],-0.373 (inactive),0.103 (inactive),-0.876 (inactive)
CAGLGRRRRVAGNASASA [FS-1127],6.73 (active),8.39 (active),7.41 (active)
CAYINRKKKVAGNASASA [FS-633],-0.8 (inactive),-0.697 (inactive),-0.973 (inactive)
CATTPCSHSWAGNASASA [HC1895],-0.676 (inactive),1.01,-1.05 (inactive)
CASIYPGHITAGNASASA [HC314],-1.99 (inactive),-1.12 (inactive),0.0447 (inactive)
CALTSMLTDPAGNASASA [HC1246],-0.19 (inactive),-0.57 (inactive),-0.448 (inactive)
